Experimental data taken from PubChem BioAssay.
Records with an inconclusive call do not appear. Activity calls are given as the source filed them.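 Rule for the calls, unless noted: active = viability loss from added drug above about 55%, and viability with drug at most 40%, in both replicates (limit read from the data, passing the limit was not always enough); inconclusive = both conditions met in only one replicate; inactive = neither replicate meets both conditions.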

What was measured:
[1] = Her2 expression decrease, cell viability multiplex – SKBR3 breast tumor cells, AlphaScreen, ATP viability, primary screen (AID 461;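 active = Her2 level under about 52% in both replicate screens, with viability over 70% of control, limit read from the data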;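 for Her2 level: lower value means less Her2 protein in the cells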;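 for viability: percent of carrier control wells set as 100% viability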); conditions: SKBR3 Her2 protein level, 18-24 h, measured here: SKBR3 viability, ATP luminescence, at 10 µM
[2] = target: Receptor tyrosine-protein kinase erbB-2 (Homo sapiens) (UniProt P04626); experiment: as above; conditions: 18-24 h, at 10 µM, stronger effect = lower value
Receptor tyrosine-protein kinase erbB-2 (Homo sapiens), sequence (P04626 whole entry, looked up): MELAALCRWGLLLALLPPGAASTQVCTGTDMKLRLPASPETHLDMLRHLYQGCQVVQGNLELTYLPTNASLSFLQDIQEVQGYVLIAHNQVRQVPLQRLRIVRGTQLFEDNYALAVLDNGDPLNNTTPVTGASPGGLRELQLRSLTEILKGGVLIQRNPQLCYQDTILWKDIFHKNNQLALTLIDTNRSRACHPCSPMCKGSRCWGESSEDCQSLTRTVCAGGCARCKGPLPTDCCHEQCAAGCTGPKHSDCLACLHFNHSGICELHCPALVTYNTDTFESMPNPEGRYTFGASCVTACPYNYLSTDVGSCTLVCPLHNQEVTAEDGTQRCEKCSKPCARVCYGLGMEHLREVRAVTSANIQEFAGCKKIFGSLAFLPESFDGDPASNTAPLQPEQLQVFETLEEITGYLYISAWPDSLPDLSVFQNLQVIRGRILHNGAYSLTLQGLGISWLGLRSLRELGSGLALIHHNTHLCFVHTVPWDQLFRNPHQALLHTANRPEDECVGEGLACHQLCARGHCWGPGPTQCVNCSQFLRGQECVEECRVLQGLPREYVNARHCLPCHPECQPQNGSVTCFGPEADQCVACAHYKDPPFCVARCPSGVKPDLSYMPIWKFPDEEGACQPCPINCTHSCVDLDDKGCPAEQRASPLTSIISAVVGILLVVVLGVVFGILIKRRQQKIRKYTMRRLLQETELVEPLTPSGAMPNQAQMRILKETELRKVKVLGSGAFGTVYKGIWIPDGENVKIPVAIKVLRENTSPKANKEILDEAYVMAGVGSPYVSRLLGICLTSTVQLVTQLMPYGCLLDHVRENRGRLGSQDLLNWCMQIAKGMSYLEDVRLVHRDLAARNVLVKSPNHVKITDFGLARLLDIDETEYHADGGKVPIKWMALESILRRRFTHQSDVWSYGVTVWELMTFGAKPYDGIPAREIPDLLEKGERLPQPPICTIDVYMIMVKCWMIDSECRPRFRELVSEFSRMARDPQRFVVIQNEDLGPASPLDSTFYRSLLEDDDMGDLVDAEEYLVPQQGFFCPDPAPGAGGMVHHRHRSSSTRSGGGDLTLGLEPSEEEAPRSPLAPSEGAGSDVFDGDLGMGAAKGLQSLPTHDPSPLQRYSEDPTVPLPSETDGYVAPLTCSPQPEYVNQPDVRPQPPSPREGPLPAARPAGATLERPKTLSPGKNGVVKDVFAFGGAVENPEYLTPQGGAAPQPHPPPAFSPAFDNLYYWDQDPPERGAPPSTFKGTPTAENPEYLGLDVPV

[3] = reduced viability of SK-BR-3 breast cancer cells – cell-based, 24 h, human, pilot screen (AID 572;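 active = viability at or below 10% of carrier control in both of two separate runs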;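 note: compound exposure lasted between 18 and 24 h rather than exactly 24 h; 100% = carrier-treated control wells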); conditions: SK-BR-3 viability, CellTiter-Glo luminescence, at 10 µM, stronger effect = lower value
[4] = HUVEC growth inhibition – cell-based, human, primary screen (AID 575;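 active = viability at or below 30% in both replicate assays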;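 note: 100% = median of untreated cell wells with 0.1% DMSO on each plate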); conditions: HUVEC proliferation, CellTiter-Glo luminescence, 72 h; at 10 µM; stronger effect = lower value
[5] = H69AR cell proliferation blockers – human, duplicate replicates, primary screen (AID 580;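 active = viability at or under a set limit in both replicates, limit being median viability minus 3 SD, cut at about 48% in these data, passing the limit was not always enough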;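 note: 100% = mean luminescence of untreated wells and 0% = no signal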); conditions: H69AR lung tumor cells viability, ATP luminescence, 72 h; at 10 µM; stronger effect = lower value
[6] = MRP1 drug-resistance reversers in H69AR cells – cell-based, doxorubicin co-treatment, pilot screen (AID 601); conditions: CellTiter-Glo, 72 h, at 10 µM; for differential viability (reversal): stronger effect = higher value
[7] = yeast transport mutant growth inhibition pilot in 384-well plates, post-Golgi transport modulator project (AID 636; in the data active = inhibition above about 31%); conditions: absorbance 615 nm, about 18 h, stronger effect = higher value
[8] = growth suppression of yeast trafficking mutant, preliminary HTS, modulators of trafficking downstream of Golgi apparatus project, 1536-format plate, OD 615 nm (AID 637; in the data active = inhibition above about 30%); conditions: yeast transport mutant growth, absorbance 615 nm, 18 h; stronger effect = higher value
[9] = S. cerevisiae growth inhibition in permissive medium (OD615), pilot counter-assay for S. cerevisiae lifespan shortening project, permissive growth control (AID 705;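 active = growth inhibition above 25% in both replicates, a cutoff set 3 SD above the mean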); conditions: OD615, 24 h, at 10 µM, stronger effect = higher value
[10] = S. cerevisiae growth inhibition in restrictive medium, OD615, pilot screen, restrictive growth control, yeast lifespan reduction project (AID 706;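 active = growth inhibition above a set limit, 3 SD over mean compound inhibition, in both replicates, cut at about 43% in these data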;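 note: modified DeaD lifespan yeast strain shifted to restrictive glucose medium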); conditions: OD615, 48 h, at 10 µM, stronger effect = higher value
[11] = doxorubicin toxicity protection in MRP-1 cells – H69AR cells, CellTiter-Glo, duplicate, MRP-1 activator project, pilot screen (AID 807;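 active = viability increase at or above a cutoff of the median across tested compounds plus 3 SD, cut at about 8.5% in these data, passing the limit was not always enough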;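 note: compound pretreatment 18-22 h then 72 h combined with doxorubicin; 0% = doxorubicin alone and 100% = vehicle without doxorubicin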); conditions: H69AR viability with doxorubicin, CellTiter-Glo luminescence; at 10 µM; stronger effect = higher value
[12] = viability of HCT116 without oncogenic beta-catenin – human colon tumor cells, pilot screen (AID 823;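 active = cell viability at or below a set limit in both duplicate runs, the limit being the all-compound median minus 4 SD, cut at about 23% in these data, passing the limit was not always enough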;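 note: 0% = wells killed by 20 µM Hyamine and 100% = untreated DMSO cell wells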); conditions: HCT116 beta-catenin knockout viability, CellTiter-Glo, 60 h; at 10 µM; stronger effect = lower value
[13] = viability of PTEN-null HCT116 cells – cell-based, HCT116 clonal line, CellTiter-Glo, pilot screen (AID 824;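 active = viability at or below 27.92% in each of two runs, the all-compound median minus 4 SD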;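 note: 0% = 20 µM Hyamine control and 100% = vehicle cell control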); conditions: HCT116 PTEN-deleted viability, 60 h, at 10 µM, stronger effect = lower value
[14] = RAM pathway blockade in budding yeast – dse1pr::URA3 reporter, 5-FOA selection, pilot screen (AID 869;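 active = inhibition over a set limit, the all-compound mean plus 3 SD, in both replicate runs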;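 note: 0% = DMSO wells with no growth and 100% = 10 µM 1-NA-PP1 with full growth; RAM network block rescues cells from 5-FOA so hits raise OD615 growth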); conditions: S. cerevisiae dse1pr::URA3 5-FOA growth, OD615, 2 d; at 10 µM; stronger effect = higher value; strain carries analog-sensitive mutant Cbk1 kinase
[15] = RAM signaling pathway blockade in yeast – S. cerevisiae, Pdr1DBD-CYC8 efflux-inhibited sensitized strain, primary screen (AID 1298;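 active = RAM network inhibition above 8.4% in each of two replicates, 3 SD over the compound average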;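 note: 0% = DMSO untreated cells without growth and 100% = 10 µM 1-NA-PP1 full growth; higher means more yeast growth rescued from 5-FOA killing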); conditions: S. cerevisiae cbk1-as DSE1-URA3 strain, 5-FOA growth OD615, 2 d; at 50 µM; stronger effect = higher value
[16] = H69AR cells + 2 uM doxorubicin, measured here: viability with 2 uM doxorubicin, stronger effect = lower value
[17] = H69AR cells, compound alone cytotoxicity

Structure (SMILES) | viability [1] | Her2 level [2] | viability [3] | viability [4] | viability [5] | differential viability (reversal) ([6]; H69AR cells + 2 uM doxorubicin) | viability [6, 16] | viability [6, 17] | inhibition [7] | inhibition [8] | growth inhibition [9] | growth inhibition [10] | viability increase [11] | viability [12] | viability [13] | inhibition [14] | RAM network inhibition [15]
CCSc1nc(O)c(CC)c(=O)n1C(C)CC (stereo not given) | 104% | 128% (inactive) | 104% (inactive) | 97.9% (inactive) | 108% (inactive) | 14.9% (inactive) | 93.2% | 108% | -6% (inactive) | -0.48% (inactive) | -9.35% (inactive) | -3.4% (inactive) | -0.54% (inactive) | 98.6% (inactive) | 93.7% (inactive) | -0.63% (inactive) | 11.3% (inactive)
Cc1ccc(N(C)C(=O)N2CCN(c3ccccn3)CC2)cc1 | 94.5% | 112% (inactive) | 94.5% (inactive) | 109% (inactive) | 98.2% (inactive) | 7.52% (inactive) | 90.7% | 98.2% | 2.27% (inactive) | -0.5% (inactive) | 0.955% (inactive) | 5.44% (inactive) | -1.03% (inactive) | 97.6% (inactive) | 97.1% (inactive) | 1.14% (inactive) | -0.55% (inactive)
CCCCc1nc2ccccc2n2cc3c(=O)n(C)c(=O)n(C)c3c12 | 86% | 86% (inactive) | 86% (inactive) | 106% (inactive) | 89.6% (inactive) | 4.81% (inactive) | 84.8% | 89.6% | 0% (inactive) | 2.17% (inactive) | -9.65% (inactive) | -16.2% (inactive) | -4.07% (inactive) | 95.8% (inactive) | 89.2% (inactive) | 1.36% (inactive) | 0.47% (inactive)
CCCOc1ccc(NC2=CC(=O)CC(C)(C)C2)cc1 | 100% | 103% (inactive) | 100% (inactive) | 87.2% (inactive) | 100% (inactive) | 7.44% (inactive) | 93% | 100% | -6.89% (inactive) | 2.13% (inactive) | -2.65% (inactive) | -14.7% (inactive) | 1.27% (inactive) | 95.4% (inactive) | 94.2% (inactive) | 3.14% (inactive) | 6.91% (inactive)
CSc1ccccc1NC(=O)c1cnc2n(c1=O)CCS2 | 97.5% | 82.5% (inactive) | 97.5% (inactive) | 111% (inactive) | 84.7% (inactive) | -6.53% (inactive) | 91.3% | 84.7% | -1.87% (inactive) | -1.33% (inactive) | -10.6% (inactive) | 3.57% (inactive) | -0.39% (inactive) | 105% (inactive) | 85.8% (inactive) | 2.75% (inactive) | -0.78% (inactive)
Cn1c(C(=O)NCCN2CCN(c3ccccc3F)CC2)cc2c(=O)n(C)c3ccccc3c21 | 89% | 73.5% (inactive) | 89% (inactive) | 70.3% (inactive) | 69.7% (inactive) | -2.84% (inactive) | 72.5% | 69.7% | -1.03% (inactive) | 2% (inactive) | -0.67% (inactive) | -2.32% (inactive) | -2.38% (inactive) | 74.4% (inactive) | 73.2% (inactive) | 0.115% (inactive) | 0.11% (inactive)
CCOC(=O)N1CCN(c2cc(=O)n(-c3ccccc3Cl)c(=O)[nH]2)CC1 | 98.5% | 124% (inactive) | 98.5% (inactive) | 100% (inactive) | 86.9% (inactive) | -3.22% (inactive) | 90.1% | 86.9% | 0.27% (inactive) | 12.5% (inactive) | -9.94% (inactive) | -0.995% (inactive) | 1.69% (inactive) | 96.8% (inactive) | 105% (inactive) | 0.77% (inactive) | 4.58% (inactive)
CCn1cc(SCC(=O)Nc2cc(C)on2)c2ccccc21 | 110% | 84% (inactive) | 110% (inactive) | 89.4% (inactive) | 84% (inactive) | 3.56% (inactive) | 80.5% | 84% | -4.13% (inactive) | -1.15% (inactive) | -5.85% (inactive) | -7.99% (inactive) | 1.09% (inactive) | 92.3% (inactive) | 92.3% (inactive) | 1.87% (inactive) | 2.85% (inactive)
CC1CCN(Cc2nc3c(c(=O)n(C)c(=O)n3C)n2Cc2cccc3ccccc23)CC1 | 84% | 86.5% (inactive) | 84% (inactive) | 98% (inactive) | 84.9% (inactive) | -4.26% (inactive) | 89.2% | 84.9% | -4% (inactive) | 3.67% (inactive) | -0.525% (inactive) | 0.35% (inactive) | -1.93% (inactive) | 87% (inactive) | 88.2% (inactive) | 0.115% (inactive) | 7.49% (inactive)
COC(=O)c1ccc(-c2nn(C)c(=O)c3ccccc23)cc1 | 93.5% | 99.5% (inactive) | 93.5% (inactive) | 83.8% (inactive) | 94.6% (inactive) | 7.75% (inactive) | 86.9% | 94.6% | -5.33% (inactive) | 4.17% (inactive) | 3.78% (inactive) | 6.35% (inactive) | -2.27% (inactive) | 94.3% (inactive) | 91% (inactive) | 0.79% (inactive) | -1.8% (inactive)
Cc1cc(NC(=O)CSc2nc3c(c(=O)n2Cc2ccccc2)SC(C)C3)no1 (stereo not given) | 104% | 106% (inactive) | 104% (inactive) | 74.5% (inactive) | 92.1% (inactive) | 15.8% (inactive) | 76.3% | 92.1% | -3.33% (inactive) | -1.83% (inactive) | -2.67% (inactive) | -0.455% (inactive) | -2.6% (inactive) | 100% (inactive) | 92.4% (inactive) | 2.35% (inactive) | 8.6% (inactive)
Cc1ccc(N=Cc2ccc(O)cc2O)cc1F | 112% | 80% (inactive) | 112% (inactive) | 69.3% (inactive) | 81.9% (inactive) | 8.83% (inactive) | 73.1% | 81.9% | -2.34% (inactive) | 6.39% (inactive) | -10.6% (inactive) | -25.5% (inactive) | -4.99% (inactive) | 76% (inactive) | 77.8% (inactive) | 0.995% (inactive) | 0.31% (inactive)
c1ccc2c(c1)Cc1cc(CN3CCOCC3)ccc1-2 | 85% | 100% (inactive) | 85% (inactive) | 99.7% (inactive) | 89.3% (inactive) | -2.81% (inactive) | 92.1% | 89.3% | 2.34% (inactive) | -1.15% (inactive) | -14.7% (inactive) | -4.66% (inactive) | 0.12% (inactive) | 92.3% (inactive) | 97.5% (inactive) | 1.01% (inactive) | 0.21% (inactive)
O=C(c1ccc(CSCc2ccccc2F)o1)N1CCN(c2ccc(N3CCOCC3)nn2)CC1 | 84.5% | 76% (inactive) | 84.5% (inactive) | 54.7% (inactive) | 79.7% (inactive) | -5.4% (inactive) | 85% | 79.7% | 0.9% (inactive) | -0.17% (inactive) | 1.75% (inactive) | 17.4% (inactive) | -4.06% (inactive) | 83.6% (inactive) | 89.7% (inactive) | 1.54% (inactive) | 2.93% (inactive)
Cc1cccc(C(=O)N2CCN(C(=O)c3cccc(C)c3)C(C)C2)c1 (stereo not given) | 110% | 116% (inactive) | 110% (inactive) | 107% (inactive) | 90.3% (inactive) | 2.61% (inactive) | 87.7% | 90.3% | -1.76% (inactive) | 24.8% (inactive) | -19.2% (inactive) | -9.12% (inactive) | 0.74% (inactive) | 95.9% (inactive) | 96.2% (inactive) | 0.75% (inactive) | 0.55% (inactive)
c1ccc2c(c1)nc(NC1CCCCC1)c1nncn12 | 98.5% | 109% (inactive) | 98.5% (inactive) | 86.6% (inactive) | 90.8% (inactive) | 19.9% (inactive) | 70.9% | 90.8% | -5% (inactive) | -1.17% (inactive) | -8.94% (inactive) | -7.48% (inactive) | -6.65% (inactive) | 89.9% (inactive) | 83.3% (inactive) | 0.325% (inactive) | 2.5% (inactive)
CC1(C)CC(=O)N(CC(=O)NCc2ccccc2)c2ccccc2S1(=O)=O | 78.5% | 112% (inactive) | 78.5% (inactive) | 106% (inactive) | 92.6% (inactive) | -8.55% (inactive) | 101% | 92.6% | -4.67% (inactive) | -1.33% (inactive) | -3.67% (inactive) | 6.21% (inactive) | -1.93% (inactive) | 107% (inactive) | 100% (inactive) | 0.485% (inactive) | 3.51% (inactive)
c1ccc2c(c1)nc(NCCN1CCOCC1)c1nncn12 | 92% | 102% (inactive) | 92% (inactive) | 109% (inactive) | 94.7% (inactive) | 8.78% (inactive) | 85.9% | 94.7% | -1.67% (inactive) | 2.5% (inactive) | -10.4% (inactive) | -3.62% (inactive) | 1.59% (inactive) | 103% (inactive) | 103% (inactive) | -0.055% (inactive) | -0.1% (inactive)
CCOc1ccccc1C1C(C(=O)Nc2ccc(OC)cc2)=C(C)Nc2nc(CCCO)nn21 (stereo not given) | 87.5% | 89.5% (inactive) | 87.5% (inactive) | 84.4% (inactive) | 91.3% (inactive) | 8.7% (inactive) | 82.6% | 91.3% | -0.4% (inactive) | -2.17% (inactive) | -9.82% (inactive) | -7.01% (inactive) | -0.17% (inactive) | 109% (inactive) | 98.7% (inactive) | 0.865% (inactive) | 1.36% (inactive)
Oc1ccccc1-c1nnc(COc2ccc(Cl)cc2Cl)o1 | 96% | 97.5% (inactive) | 96% (inactive) | 101% (inactive) | 63.3% (inactive) | -12.9% (inactive) | 76.1% | 63.3% | -8.8% (inactive) | 0.5% (inactive) | -10.2% (inactive) | -11.7% (inactive) | -1.77% (inactive) | 92.3% (inactive) | 86.6% (inactive) | 1.82% (inactive) | 7.07% (inactive)
